From PubChem BioAssay AID651820 (National Center for Advancing Translational Sciences (NCATS), 2012)
Among all 340,000 compounds or so, about 12,000 (3.5%) were called active. About 18% were inconclusive and are not listed. The list comes from a sample in which actives are over-represented; it also holds similar structures and randomly drawn compounds. Values without a mark were called inactive. The call rests on the fitted dose curve; in most records, active means well fitted inhibition curve with a large enough effect; inconclusive means small, poorly fitted or top-dose-only effect, or another doubt; inactive means no such curve, though single readings can be large or run the other way.

Test: qHTS Assay for Inhibitors of Hepatitis C Virus (HCV)
Settings: Huh7.5.1 HCVcc-Cre infection, luciferase reporter, 44 h; series mostly up to 41.8 µM; activity change, negative = inhibition: at the top concentration
Source text: Hepatitis C virus (HCV) infects about 200 million people in the world. Many infected people progress to chronic liver disease including cirrhosis with a risk of developing liver cancer. To date, there is no effective vaccine for hepatitis C. Current therapy based on interferon is only effective in about half of the patients and is associated with significant adverse effects. The fraction of people with HCV who can complete a successful treatment is estimated to be no more than 10 percent. Recent development of direct-acting antivirals against HCV, such as protease and polymerase inhibitors, is promising but still requires combination with peginterferon and ribavirin for maximal efficacy. In addition, these agents are associated with high rate of resistance and many have significant side effects. Due to the lack of a culture system for infectious HCV, the search for new HCV drugs has been greatly hampered. […] High-throughput screening (HTS) with an infectious HCV system would cover the complete spectrum of potentially druggable targets in all stages of HCV lifecycle, and would have more biological relevance than other cell-based assays. Moreover, targeting several key processes in the viral life cycle may not only increase antiviral efficacy; more importantly, it may also reduce the capacity of the virus to develop resistance to the compound. The goal of this project is to identify novel HCV inhibitors as new therapies for hepatitis C, using a highly sensitive and specific assay platform which is based on a HCV infectious cell culture system established in the laboratory and adapted for high-throughput HCV drug screen. NIH Chemical Genomics Center [NCGC] NIH Molecular Libraries Probe Centers Network [MLPCN] MLPCN Grant: MH095511 Assay Submitter (PI): Jake Liang, NIDDK
The assay will start with plating 1,000 cells/well in 3 µL volume and culture for 4 h. Then 23 nL of compounds from the library collection will be added to each well, followed by adding 2.5 µL of HCVcc-Cre virus (~ 0.5 moi) and further cultured for 44 h before the luciferase assay. A volume of 4.5 µL luciferase substrates will be added to each well and the plates will be incubated at room temperature for 15 min. and then read for 15 sec. for the luciferase activity
On the % scale 0 is the no-effect control and ±100 the full control effect.

| SMILES | Potency | activity change, negative = inhibition |
| --- | --- | --- |
| CN(C)S(=O)(=O)c1ccc(Oc2ccc(S(=O)(=O)N(C)C)cc2)cc1 | 11.2 µM (active) | – |
| CC(=O)CC(CC(=O)NC1CCCCC1)c1ccccc1 (stereo not given) | – | 4.7% |
| Cc1ccc(S(=O)(=O)CCC(=O)OCC(=O)N(C)Cc2ccccc2)cc1 | – | 10.4% |
| Cc1ccc(NS(=O)(=O)c2ccc(-c3coc(C)n3)cc2)c(C)c1 | 11.2 µM (active) | – |
| C[C@H]1CN([C@@H](C)CO)C(=O)Cc2cc(NS(C)(=O)=O)ccc2O[C@@H]1CN(C)CC1CC1 | – | 15.9% |
| CCN(CC)S(=O)(=O)c1ccc(Cl)c(C(=O)NC(C)C(c2cccs2)N2CCCC2)c1 (stereo not given) | 14.1 µM (active) | – |
| CCc1nnc(NC(=O)C2CCN(C(=O)c3ccccc3C)CC2)s1 | – | 14.9% |
| CC1=C(C(=O)OC(C)(C)C)C(c2ccc(Br)cc2)NC(=O)N1CCCC(=O)O (stereo not given) | – | 24.6% |
| CC(C)(C)CC(C)(C)NCC(O)COCCOc1ccc(Br)cc1 (stereo not given) | 6.31 µM (active) | – |
| O=C(Nc1ccccc1Cl)Nn1cnnc1 | – | 22.4% |
| COc1ccc(CS(=O)/C(Cl)=C(/Cl)C(=O)Nc2ccc(OC)nc2)cc1 (stereo not given) | 4.47 µM (active) | – |
| Cc1noc(C)c1NC(=O)Nc1ccc2c(c1)C(=O)N([C@H](C)CO)C[C@H](C)[C@@H](CN(C)C(=O)Nc1ccc(C(F)(F)F)cc1)O2 | 3.98 µM (active) | – |
| C/C(=N/Nc1nc(-c2ccccc2)c(CC(=O)O)s1)c1ccccc1 | 12.6 µM (active) | – |
| CCc1ccc(CNC(=O)C2CCN(c3nnc(C)c4c(C)n(-c5ccc(C)cc5)nc34)CC2)cc1 | 8.91 µM (active) | – |
| CCOc1ccc(S(=O)(=O)Nc2ccc(C(=O)NCCCN3CCCC3=O)cc2)cc1 | – | -0.358% |
| CC1(C)N=C(N)NC(Nc2ccc(Cl)cc2)=N1 | – | 8.79% |
| Cn1cccc1C(=O)OCC(=O)c1ccc(Br)s1 | – | 11% |
| Cc1csc(=O)n1CCC(=O)OCC(=O)NNC(=O)c1ccc(Br)cc1 | – | 7.44% |
| COc1cccc(-c2nc(CS(=O)CC(=O)NCc3ccc(F)cc3)c(C)o2)c1 (stereo not given) | – | -6.07% |
| COc1cccc(NC(=O)C2CCCN2C(=O)OCc2ccccc2)c1 (stereo not given) | – | 13.3% |
| CC1Sc2ccc(C(=O)NCc3ccccc3Cl)cc2NC1=O (stereo not given) | – | 14.3% |
| O=C(Cc1ccc(Br)cc1)NCCc1ccccc1 | – | 4.78% |
| Cc1nc(-c2ccc(F)cc2)c(CC(=O)Nc2cc(S(=O)(=O)N3CCCCC3)ccc2C)s1 | – | -18.8% |
| COc1ccc(C2C3=C(CCCC3=O)N(CC(=O)O)C3=C2C(=O)CCC3)cc1 | – | 13.3% |
| O=C(NCCN1CCOCC1)c1cccc(S(=O)(=O)Nc2ccc(F)cc2)c1 | – | 3.15% |

| SMILES | Potency | activity change, negative = inhibition |
| --- | --- | --- |
| O=C(Nc1ccccc1C(=O)N1CCOCC1)c1ccc(CSc2ccccc2)cc1 | – | -26% |
| O=C(NCc1ccccc1Cl)c1ccc2c(=O)n(CC3CCCO3)c(=S)[nH]c2c1 (stereo not given) | 6.31 µM (active) | – |
| CC(=O)c1c(OCC(=O)N(C)C2CCCCC2)ccc2c(C)cc(=O)oc12 | – | -5.03% |
| COC(=O)CNc1nc(Cl)nc(N2CCC(C)CC2)n1 | – | 7.19% |
| COc1cccc2oc(CCc3ccccc3)cc(=O)c12 | – | 8.5% |
| CC(=NNC(=O)c1ccc2nc[nH]c2c1)c1ccc(Br)cc1 | – | -2.36% |
| Cc1ccc(Nc2nc(CSc3nnc(-c4ccncc4)n3-c3ccccc3C)cs2)cc1 | 10 µM (active) | – |
| NS(=O)(=O)c1ccc(CNC(=S)NC(=O)c2ccco2)cc1 | – | 13.4% |
| CCOC(=O)C1(CCOc2ccccc2)CCN(Cc2cc(OC)c(O)cc2Cl)CC1 | 11.2 µM (active) | – |
| CCCCN(CC)C(=O)c1ccc2c(c1)OCO2 | – | 7.22% |
| COC(=O)c1ccc(CNC(=O)c2ccc(S(=O)(=O)N3CCCCCC3)cc2)cc1 | – | 4.24% |
| O=C(CSc1nnc(N2CCOCC2)n1-c1cccc(F)c1)N1CCN(c2ccccn2)CC1 | – | 2.86% |
| CCOC(=O)C1CCCN(C(=O)/C=C/c2ccc(OC)cc2)C1 (stereo not given) | – | 5% |
| OC(COc1ccccc1)CN1CCN(c2cccc(Cl)c2)CC1 (stereo not given) | – | 13.3% |
| CCN(CC)S(=O)(=O)c1ccc(N2CCCC2)c(NC(=O)c2ccc([N+](=O)[O-])o2)c1 | 10 µM (active) | – |
| COC(=O)c1sc(NC(=O)c2csc3c2CCCC3)nc1C | 11.2 µM (active) | – |
| Cc1nc(/N=C(\N)NC(=O)NC2CCCCC2)nc2ccccc12 | 11.2 µM (active) | – |
| CC[C@]12c3[nH]c4cc(CCC(=O)N(C)C)ccc4c3CCN1C(=O)[C@@H](CC(=O)NCc1ccco1)C[C@@H]2C(=O)N1CCN(C(=O)c2ccco2)CC1 | – | -1.33% [at 8.37 µM] |
| COc1cccc(NC(=O)c2ccc(S(=O)(=O)N(C)C)cc2)c1 | – | -9.93% |
| Cc1cc(C)cc(-c2nnc(SCC(=O)NC3CC3)o2)c1 | – | 0.418% |
| Cc1sc2nc(CSCC(=O)NC3CCCCC3)[nH]c(=O)c2c1C | – | 6.44% |
| CCCOc1ccc(C2c3c(oc4cc(C)c(C)cc4c3=O)C(=O)N2CCCN2CCOCC2)cc1 (stereo not given) | – | -7.54% |
| COc1ccc(C(CNC(=O)c2ccc(S(=O)(=O)Nc3ccccc3C)cc2)N2CCOCC2)cc1 (stereo not given) | – | -0.659% |
| Cc1cc(C)c[n+](-c2nc3ccccc3nc2[N-]S(=O)(=O)c2cccs2)c1 | – | 0.641% |
| Cc1cc2c(cc1C)NC1(C[C@H]3CCC(=O)N4CC[C@@H](C1)[C@@H]34)C(=NC(C)(C)CC(C)(C)C)N2 (stereo not given in full) | – | -6.36% |

| SMILES | Potency | activity change, negative = inhibition |
| --- | --- | --- |
| Cn1c(=O)c(Sc2ccc(Cl)cc2)c(O)c2ccccc21 | – | 10.3% |
| COc1ccc(-c2ccc3nnc(SCC(=O)Nc4ccc(NC(C)=O)cc4)n3n2)cc1 | – | -24.5% |
| CCC(C)(C)n1nnnc1C(c1ccccc1OC)N1CCSCC1 (stereo not given) | – | 2.53% |
| Cc1ccc(OCC(=O)Nc2ccc(N3CCN(C(=O)c4ccco4)CC3)cc2)c(C)c1 | 7.08 µM (active) | – |
| COC(=O)c1sc(NC(=O)c2ccc(OC)cc2OC)nc1C | – | -8.74% |
| Cc1ccc(/C=C/C(=O)OCC(=O)Nc2cccnc2Cl)cc1 | – | -7.92% |
| Cc1ccc(S(=O)(=O)CC(=O)Nc2sc(C)c(C)c2C(N)=O)cc1 | – | 14.2% |
| OCCCNc1nc(-c2ccccc2)c2cc(Cl)ccc2n1 | – | -24.5% |
| COc1cc2c(-c3ccc4c(c3)OCO4)c(-c3ccsc3)oc(=O)c2cc1OC | – | -6.43% [at 8.37 µM] |
| O=C(NNC(=O)C(O)c1ccccc1)NC1CCCCC1 (stereo not given) | – | 12.7% |
| O=C(N/N=C/c1c(Cl)[nH]c2ccccc12)c1sc2ccccc2c1Cl | 10 µM (active) | – |
| S=c1[nH]c2ccccc2c2ccccc12 | 11.2 µM (active) | – |
| CCCCOC(=O)Cn1c(=O)n(CC(=O)OCCCC)c2cc(C)ccc21 | – | 12.5% |
| CCN(CC(=O)Nc1ccc(OC)cc1)C(=O)c1ccc(=O)n(Cc2ccccc2)n1 | – | 0.141% |
| Cc1cc(NC(=O)CSc2nnc(-c3ccco3)n2N)no1 | – | 8.97% |
| COc1ccccc1N(CC(=O)Nc1c(C)n(C)n(-c2ccccc2)c1=O)S(=O)(=O)c1ccccc1 | – | -1.73% |
| O=C(O)c1ccc(NN=CC2=C(N3CCOCC3)/C(=C/c3ccccc3)CC2)cc1 | – | 40.3% |
| CCCCNCCS(=O)(=O)NCc1ccccc1 | – | 9.37% |
| Cc1ccccc1OCC(=O)Nc1ccc(S(=O)(=O)N2CCOCC2)cc1 | – | -9.36% |
| CCC(C)(C)n1nnnc1C(c1cccs1)N1CCN(Cc2ccccc2)CC1 (stereo not given) | – | -14.5% |
| CCOC(=O)C1CCCN(C(=O)CSc2nnc3nc(C)cc(C)n23)C1 (stereo not given) | – | -5.06% |
| O=C(c1ccc2nc(N3CCOCC3)sc2c1)N1CCN(c2ccc(Cl)cc2)CC1 | – | -24.6% |
| Nc1cc(N)nc(SCC(=O)Nc2cccc(S(=O)(=O)N3CCCCC3)c2)n1 | – | 0.0012% |
| COc1ccccc1OCCn1c(SCC(N)=O)nc2ccccc21 | – | 7.46% |
| COc1ccc(CNC(=O)C2(CC3CC(c4ccccc4)=NO3)CCN(C(=O)c3cccc(O)c3)CC2)cc1 (stereo not given) | – | -11.6% [at 8.37 µM] |

| SMILES | Potency | activity change, negative = inhibition |
| --- | --- | --- |
| CCN(CC)C(CNC(=O)CSc1nnnn1-c1cccc(F)c1)c1ccco1 (stereo not given) | 25.1 µM (active) | – |
| COc1ccccc1OCc1nnc(SCC(N)=O)n1-c1ccccc1 | – | 7.37% |
| Cc1ccc(NC(=O)c2csc3c2CCCC3)cc1 | – | -16.9% |
| O=C(Cc1ccc([N+](=O)[O-])cc1)NCCc1ccc2c(c1)OCO2 | – | 3.93% |
| CCC(C)N(C(=O)CSc1ncnc2c1cnn2-c1ccccc1)C1CCS(=O)(=O)C1 (stereo not given) | 14.1 µM (active) | – |
| COc1ccc(C)cc1NC(=O)NCc1ccccn1 | – | 0.829% |
| CCN1C(=O)/C(=C\N2CCN(c3cccc(Cl)c3)CC2)SC1=S | – | -4.91% |
| CC(C)(C)OC(=O)C[C@@H]1C/C=C\C[C@H](CC(=O)N[C@@H](CO)Cc2ccccc2)C(=O)N[C@H](Cc2ccccc2)COC1=O | – | -11.5% |
| COc1ccc(N=C2C=CC(=O)O2)cc1 | – | 2.73% |
| O=C(COC(=O)c1cc(S(=O)(=O)N2CCOCC2)ccc1Cl)NCCc1ccccc1 | – | 5.53% |
| Cc1ccc2nc(-c3ccncc3)cc(C(=O)Nc3ccncc3)c2c1 | – | 5.09% |
| O=C(O)Cc1ccc(NC(=O)Nc2cccc3ccccc23)cc1 | – | 6.08% |
| CCCNS(=O)(=O)c1ccc(CCC(=O)N2CCCC2)cc1 | – | -7.28% |
| NC(=O)C1(N2CCCC2)CCN(Cc2ccccc2)CC1 | – | 19.9% |
| CCCCN1C(N)=NC[C@@H]1CC1CCCCC1 | – | 17% |
| CSc1nsc(SCC(=O)Nc2cc(C(=O)O)ccc2C)n1 | – | 28.5% |
| COC(=O)C1=C(c2cc3ccccc3s2)C[C@@H]2CC[C@H]1N2C(=O)NC(C)C | – | -26.4% |
| Oc1ccc(N=Cc2c(O)ccc3ccccc23)cc1 | – | 12% |
| Cc1ccsc1C(=O)NC1CCCCC1C (stereo not given) | – | 4.79% |
| O=C(Nc1ccc(Cl)cn1)c1cnn2cccnc12 | – | 10.6% |
| Cc1cc(C)n(CC(O)COc2ccc(C(C)(C)C)cc2)n1 (stereo not given) | – | 12.2% |
| CSc1ncc(Sc2ccccc2)c(C(=O)O)n1 | – | 0.988% |
| O=C(O)c1ccc([N+](=O)[O-])cc1Sc1ccsc1 | – | 2.61% |
| O=C(NNC(=O)c1ccc2ccccc2c1)c1ccc(Cl)cc1 | – | -4.02% |
| CSc1ccccc1C(=O)OCC(=O)N1CCN(C(C)=O)CC1 | – | 5.57% |
